For assay [1], the target named is Luciferin 4-monooxygenase (Photinus pyralis) (UniProt P08659). Description: Biochemical firefly luciferase enzyme assay for NPC (AID 624030). Note: nearly all actives have a fitted effect of over 70% in size. Note: potency is the fitted concentration of half-maximal effect. In short, it runs like this: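 Counter-screen for direct inhibition of the luciferase enzyme by approved-drug library compounds, run at 10 nM enzyme in 50 mM Tris acetate (final). Luminescence was read within 5 min of enzyme-buffer addition and normalized to PTC124 versus DMSO (0%).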

Assay [2] in a line: S16 Schwann cell viability assay (CellTiter-Glo assay) (AID 624031).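 Note: cellular ATP luminescence as a viability measure; plate controls were DMSO-treated cells for no effect and cell-free wells for full effect; nearly all actives have a fitted effect of over 70% in size.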 The procedure, abridged:
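Native S16 Schwann cells (rat), serum-containing medium, overnight attachment then 24 h drug exposure at 37 °C/5% CO2. CellTiter-Glo ATP signal; normalized to cell-free and vehicle wells.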
(In general: In ATP-based viability assays light output follows the ATP content of the culture.)

Assay [3] is described as follows: S16 Schwann cell PMP22 intronic element firefly luciferase assay (AID 624032). Note: nearly all actives have a fitted effect of over 30% in size. Note: potency is the fitted concentration of half-maximal effect. The procedure, abridged: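 Rat S16 Schwann cells stably carrying a PMP22 intronic element-driven Fluc reporter were seeded overnight, then exposed to compounds for 24 h at 37 °C. Luminescence was normalized to PTC124 (positive control) and DMSO (0% activity).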
The target of assay [4] is Voltage-gated inwardly rectifying potassium channel KCNH2 (Homo sapiens) (UniProt Q12809). Description: qHTS Assay for Small Molecule Inhibitors of the Human hERG Channel Activity (AID 588834).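 Note: lower thallium flux fluorescence means stronger hERG block; nearly all actives have a fitted effect of over 50% in size.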 Note: potency is the fitted concentration of half-maximal effect. In short, it runs like this:
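hERG-BacMam U2OS, 2000 cells/well; 0.7X FluxOR loading 1 hr RT dark; cpd ~10 min 37 °C; stim buffer; FDSS fluorescence 2 min @ 1 s; AC50 Hill fit.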
For orientation: qHTS replaces the single test concentration by a dilution series.

The nature of assay [5]: S16 Schwann cell PMP22 intronic element beta-lactamase assay (AID 624044; calls by dose curve;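 note: 0% = DMSO and -100% = potassium clavulanate positive control; nearly all actives have a fitted effect of over 15% in size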). The following applies: S16 rat Schwann cells, PMP22 element beta-lactamase FRET, 24 h; ratio activity, negative = inhibition: at 38.3 µM (top of the series) unless noted. In short, it runs like this: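 Rat S16 Schwann cells with beta-Lac driven by a PMP22 intronic element, compound-treated 24 h at 37 °C. LiveBLAzer FRET B/G read: 460 nm normalized to potassium clavulanate vs DMSO; 535 nm FRET as viability; concentration-effect curves classified.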

The structures appear in SMILES notation. Results filed as inconclusive are left out. Unmarked numbers belong to inactive results. Activity calls are given as the source filed them. Unless noted, calls come from the whole dose curve; as a rule, active = well fitted curve in the direction sought with a large enough effect; inconclusive = small, poorly fitted or top-dose-only effect, or another doubt; inactive = no such curve, though single readings can be large; an effect the other way counts as inactive or inconclusive.

Chain of Voltage-gated inwardly rectifying potassium channel KCNH2 (Homo sapiens) (Q12809 whole entry, looked up): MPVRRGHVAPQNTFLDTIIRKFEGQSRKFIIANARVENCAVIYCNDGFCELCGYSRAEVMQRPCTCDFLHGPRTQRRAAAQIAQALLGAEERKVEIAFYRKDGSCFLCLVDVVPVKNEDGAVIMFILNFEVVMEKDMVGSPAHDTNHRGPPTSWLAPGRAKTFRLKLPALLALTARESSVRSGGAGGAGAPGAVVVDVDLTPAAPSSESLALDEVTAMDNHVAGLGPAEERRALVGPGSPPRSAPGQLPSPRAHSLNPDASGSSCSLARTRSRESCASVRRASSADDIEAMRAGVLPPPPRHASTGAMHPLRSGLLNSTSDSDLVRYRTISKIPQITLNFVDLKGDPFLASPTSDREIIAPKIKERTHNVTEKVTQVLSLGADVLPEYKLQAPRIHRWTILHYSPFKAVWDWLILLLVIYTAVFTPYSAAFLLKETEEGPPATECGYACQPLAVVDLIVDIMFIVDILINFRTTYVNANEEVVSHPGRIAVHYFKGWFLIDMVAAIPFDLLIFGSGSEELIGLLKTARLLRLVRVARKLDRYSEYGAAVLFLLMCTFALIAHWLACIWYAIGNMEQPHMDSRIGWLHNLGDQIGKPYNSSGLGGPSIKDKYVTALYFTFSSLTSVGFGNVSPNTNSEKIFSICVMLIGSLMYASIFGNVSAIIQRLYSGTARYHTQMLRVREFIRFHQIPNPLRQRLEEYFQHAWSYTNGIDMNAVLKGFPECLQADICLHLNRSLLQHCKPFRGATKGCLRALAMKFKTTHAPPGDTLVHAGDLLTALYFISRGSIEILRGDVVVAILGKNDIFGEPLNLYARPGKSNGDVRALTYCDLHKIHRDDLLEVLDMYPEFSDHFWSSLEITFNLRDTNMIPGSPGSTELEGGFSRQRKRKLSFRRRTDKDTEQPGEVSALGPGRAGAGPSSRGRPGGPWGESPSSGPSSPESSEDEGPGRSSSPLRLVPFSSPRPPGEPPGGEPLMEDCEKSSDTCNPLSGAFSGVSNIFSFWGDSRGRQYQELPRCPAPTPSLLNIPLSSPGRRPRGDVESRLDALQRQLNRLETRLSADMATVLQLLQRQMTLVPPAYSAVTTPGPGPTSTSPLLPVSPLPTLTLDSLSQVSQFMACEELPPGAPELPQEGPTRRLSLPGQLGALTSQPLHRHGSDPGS
Chain of Luciferin 4-monooxygenase (Photinus pyralis) (P08659 whole entry, looked up): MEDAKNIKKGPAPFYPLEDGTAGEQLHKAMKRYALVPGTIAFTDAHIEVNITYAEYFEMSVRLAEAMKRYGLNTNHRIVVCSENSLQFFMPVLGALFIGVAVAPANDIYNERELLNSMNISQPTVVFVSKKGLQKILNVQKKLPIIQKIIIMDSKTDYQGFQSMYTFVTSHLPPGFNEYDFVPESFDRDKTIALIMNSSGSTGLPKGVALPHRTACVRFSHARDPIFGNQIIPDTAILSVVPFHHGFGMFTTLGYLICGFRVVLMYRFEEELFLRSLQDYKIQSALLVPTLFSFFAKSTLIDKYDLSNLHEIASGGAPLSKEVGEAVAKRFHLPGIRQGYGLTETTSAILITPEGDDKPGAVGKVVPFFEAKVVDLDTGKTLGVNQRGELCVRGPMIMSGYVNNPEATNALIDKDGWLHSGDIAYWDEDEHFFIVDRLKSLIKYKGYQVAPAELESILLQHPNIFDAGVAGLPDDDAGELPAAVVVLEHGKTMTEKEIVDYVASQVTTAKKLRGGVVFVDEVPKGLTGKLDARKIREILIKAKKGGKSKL

As to `COc1ccc(/C=C/C(=O)OCCC(C)C)cc1`, the Potency in assay [1] is 11.4 µM (active). In addition, the Potency result in assay [2] and in assay [3] was “inactive” in each case.

For the molecule `Oc1ccc(Cl)c2c1CCC2`, the Potency entry in assay [4] is “inactive”. Moreover, the ratio activity, negative = inhibition in assay [5] was -4.38%.

`CN[C@@H]1[C@H](O[C@H]2[C@H](O[C@H]3[C@H](O)[C@@H](O)[C@H](N=C(N)N)[C@@H](O)[C@@H]3N=C(N)N)O[C@@H](C)[C@]2(O)C=O)O[C@@H](CO)[C@H](O)[C@H]1O`: the Potency result in assay [4], in assay [2] and in assay [3] was “inactive” throughout. The ratio activity, negative = inhibition in assay [5] is 0%.

For the molecule `N#Cc1ccc2c(c1)N(CCCN1CCC(O)CC1)c1ccccc1S2`, the Potency in assay [4] was 14.1 µM (active). Also, the Potency entry in assay [2] is “inactive”. Besides, the ratio activity, negative = inhibition in assay [5] is -13.2%.

For the molecule `FC(F)(F)COCC(F)(F)F`, the Potency result in assay [4], in assay [2] and in assay [3] was “inactive” in each case. For the same molecule, in assay [5], the ratio activity, negative = inhibition is -0.887%.

Turning to `CN1C(=O)C[C@@H](C(=O)N[C@@H](Cc2cnc[nH]2)C(=O)N2CCC[C@H]2C(N)=O)NC1=O`, the Potency result in assay [4], in assay [2] and in assay [3] was “inactive” in each case. The ratio activity, negative = inhibition in assay [5] is -0.824%.

Consider `O=C(O[C@H]1CN2CCC1CC2)N1CCc2ccccc2[C@@H]1c1ccccc1`, for which the Potency entry in assay [1] and in assay [2] was “inactive” in each case.

Consider `CN(C)CCCSc1ccccc1NC(=O)/C=C/c1ccccc1`, for which the Potency entry in assay [1], in assay [2] and in assay [3] was “inactive” throughout.

`O=[n+]1ccn([O-])c2ccccc21`: the Potency entry in assay [4], in assay [2] and in assay [3] was “inactive” throughout. For the same molecule, the ratio activity, negative = inhibition in assay [5] was 6.86%.

For `FC(F)OC(Cl)C(F)(F)F` (stereo unspecified), the Potency entry in assay [1], in assay [2] and in assay [3] was “inactive” each time.

In the case of `CC(C)=CCC/C(C)=C/C=C/C(C)=C/C=C/C(C)=C/C=C/C=C(C)/C=C/C=C(C)/C=C/C=C(\C)CCC=C(C)C`, the Potency result in assay [1], in assay [2] and in assay [3] was “inactive” throughout.

In the case of `COc1cc(C)c(/C=C/C(C)=C/C=C/C(C)=C/C(=O)O)c(C)c1C`, the Potency entry in assay [4] and in assay [2] was “inactive” throughout. Further, in assay [3], the Potency is 0.572 µM (active). In assay [5], the ratio activity, negative = inhibition was -28.2%.

Regarding `CCN(CC)CCOC(=O)c1cccnc1`, the Potency result in assay [4], in assay [2] and in assay [3] was “inactive” in each case. Besides, in assay [5], the ratio activity, negative = inhibition is 2.66%.

Consider `Cc1cccc(Nc2ncccc2C(=O)O)c1C`, for which the Potency entry in assay [4], in assay [2] and in assay [3] was “inactive” each time. For the same molecule, in assay [5], the ratio activity, negative = inhibition is 6.34%.

As for `Cc1ncc(C[n+]2csc(CCO)c2C)c(N)n1`, the Potency result in assay [1] and in assay [2] was “inactive” throughout.

Regarding `O=C1c2ccccc2C(=O)C1c1ccc(Cl)cc1`, the Potency result in assay [4], in assay [2] and in assay [3] was “inactive” throughout. The ratio activity, negative = inhibition in assay [5] is -9.28%.

As for `O=C(/C=C/c1cccc(F)c1)NC1CC1`, the Potency result in assay [4] and in assay [3] was “inactive” throughout. The ratio activity, negative = inhibition in assay [5] was 2.97%.

Consider `CCCc1nc(C(C)(C)O)c(C(=O)OCc2oc(=O)oc2C)n1Cc1ccc(-c2ccccc2-c2nn[nH]n2)cc1`, for which the Potency result in assay [4], in assay [2] and in assay [3] was “inactive” in each case. In addition, the ratio activity, negative = inhibition in assay [5] is 0.293%.

As to `C(=C\c1ccncc1)/c1ccccc1`, the Potency result in assay [4] and in assay [3] was “inactive” each time. For the same molecule, the ratio activity, negative = inhibition in assay [5] was -6.31%.

Consider `CCOC(=O)Cc1ccc(-c2ccccc2)cc1`, for which the Potency entry in assay [4], in assay [2] and in assay [3] was “inactive” each time. Further, the ratio activity, negative = inhibition in assay [5] was 4.96%.

Turning to `C[C@]12CC[C@@H]3c4ccc(OC(=O)c5ccccc5)cc4CC[C@H]3[C@@H]1CC[C@@H]2O`, the Potency result in assay [1] and in assay [2] was “inactive” each time. Also, the Potency in assay [3] was 3.61 µM (active).

For `CCOC(=O)c1cc(-c2ccccc2)nc2ccc(C)cc12`, the Potency entry in assay [1] and in assay [2] was “inactive” throughout. Also, in assay [5], the ratio activity, negative = inhibition was 4.28%.

`CCN(CC)CCOc1ccc2nc(N(C)C)sc2c1`: the Potency entry in assay [1], in assay [2] and in assay [3] was “inactive” throughout. Also, the ratio activity, negative = inhibition in assay [5] is 0.178%.

For the molecule `CC(=O)N=c1sc(S(N)(=O)=O)nn1C`, the Potency result in assay [1] and in assay [3] was “inactive” each time. Further, the ratio activity, negative = inhibition in assay [5] was -0.416% [at 17.1 µM].

With `COc1cc(S(C)=O)ccc1-c1nc2ncccc2[nH]1` (stereo unspecified), the Potency entry in assay [2] and in assay [3] was “inactive” in each case. For the same molecule, in assay [5], the ratio activity, negative = inhibition was -7.74%.

`NCC(O)CC(=O)O` (stereo unspecified): the Potency result in assay [1], in assay [2] and in assay [3] was “inactive” in each case. Further, in assay [5], the ratio activity, negative = inhibition is 4.25%.

`O=P(O)(O)OP(=O)(O)O`: the Potency entry in assay [2] was “inactive”. Also, the Potency in assay [3] was 1.81 µM (active).

`Cc1ncc(COP(=O)(O)O)c(CN)c1O`: the Potency entry in assay [1], in assay [2] and in assay [3] was “inactive” in each case. Moreover, the ratio activity, negative = inhibition in assay [5] is -0.583%.

For `CC(C)(C)c1ccc2c(S(=O)(=O)O)c(C(C)(C)C)ccc2c1`, the Potency result in assay [2] and in assay [3] was “inactive” each time. The ratio activity, negative = inhibition in assay [5] was -0.38%.

(Values after PubChem BioAssay (NCATS).)
